TTR transcr act – activators of transthyretin transcription; SH-SY5Y TTR promoter Gaussia luciferase, luminescence; 100% = recombinant luciferase protein wells; activation, % at 16.7 µM; 1.3% of 92,000 active; AID 1117267;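 active = activation above the mean of all tested compounds plus 3 SD, cut at about 9.5% in these data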;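 also: cells exposed to compounds for one day before reading; 0% = median of all test compound wells on the plate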
HuH7 TTR inh – counter-screen for TTR activators: TTR transcription inhibitors in HuH7 cells | shares compounds with TTR transcr act | HuH7 TTR promoter-Gaussia luciferase reporter, luminescence | inhibition, % at 16.7 µM | 4% of 1,100 active;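 active = average inhibition above the solvent-only control wells' mean plus 3 SD, cut at about 15% in these data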;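 also: 0% = cells with DMSO only and 100% = cells with inhibitor control FD; inhibitors lower well luminescence so higher value means more inhibition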
TTR up confirm – confirmation of human transthyretin transcription activators. 1,100 tested, under 10 active. AID 1117280. SHSY5Y TTR promoter Gaussia luciferase, luminescence; 100% = purified Lucia enzyme wells, no cells. activation, % at 16.7 µM. shares compounds with TTR transcr act;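 active = mean activation above a set limit taken from the earlier primary screen, cut at about 11% in these data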;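 also: 0% = DMSO-treated cells and 100% = recombinant Lucia luciferase without cells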
Starred values were filed as active, the others as inactive. The sample as a whole holds a higher share of hits than the screen did.

SMILES	TTR transcr act	others
CC(=O)NC1(NC(C)=O)CCN(C)C(c2ccccc2)C1C (stereo not drawn)	14.8*	HuH7 TTR inh=-6.3;TTR up confirm=-0.5
CN1C2=NC(c3ccccc3)CC(=O)N2/C(=C\c2ccccc2)C1c1ccccc1C(F)(F)F (stereo not drawn)	1.2
Cc1cc(N2CCN(C(=O)c3ccco3)CC2)n2ncc(-c3ccccc3)c2n1	-0.4
CN(CCc1ccccc1)C(=O)c1cccc(NC(=O)Cc2cccc(NC(=O)C3CCN(C(=O)c4ccccc4)CC3)c2)c1	9.9*	HuH7 TTR inh=-6.5;TTR up confirm=0.3
O=C(NCCc1ccc(Cl)cc1)c1ccc(CS(=O)Cc2ccccc2Cl)o1 (stereo not drawn)	15.1*	HuH7 TTR inh=0.7;TTR up confirm=-0.2
CC(C)(C)[C@@H]1CCC(=O)N(CC[C@H](N=[N+]=[N-])c2ccccc2)CC1	-0.4
FC(F)(F)c1ccccc1NC(=S)OCCN1CCCC12CCC(c1ccccc1)CC2 (stereo not drawn)	0.7
CCCNc1nc2c(c(=O)n(C)c(=O)n2C)n1Cc1cccc(C)c1	1.6
COc1ccccc1C(=O)n1ccc2ccc(-c3ccc4ccn(Cc5ccc(C#N)cc5)c4c3)cc21	2.6
C[C@H](CO)N1C[C@H](C)[C@H](CN(C)Cc2ccc(Oc3ccccc3)cc2)Oc2ccc(NC(=O)Nc3cccc4ccccc34)cc2CC1=O	-5.0
CC(C)[C@H](NC(=O)[C@@H]1Cc2ccccc2CN1C(=O)OC(C)(C)C)C(=O)NCC1CCC(C(=O)O)CC1 (stereo partly drawn)	-0.3
O=C(CSc1nnc(NC(=O)c2ccco2)s1)Nc1ccc(F)cc1	1.5
CC(C)N(C[C@@H]1CSCCS(=O)(=O)N1)C1CCCCC1	4.4
Cc1ccc(NC(=S)Nc2cc(C)on2)cc1	0.7
CCCCN(C(=O)c1cccc(S(=O)(=O)N2CCN(Cc3ccccc3)CC2)c1)c1ccccc1	26.7*	HuH7 TTR inh=-3.6;TTR up confirm=-0.3
CC(=O)N(C)c1cccc([N+](=O)[O-])c1	0.3
O=C(O)CCc1nc(-c2cccs2)no1	-1.5
CC(C)(C)N(Cc1ccccc1)C(=O)COC(=O)c1ccc2ccccc2n1	-0.7
O=C(c1ccco1)N1CCN(C(c2ccc(F)cc2)c2nnnn2CC2CCCO2)CC1 (stereo not drawn)	10.6*	HuH7 TTR inh=-5.5;TTR up confirm=0.0
CCOC(=O)C(=O)Nc1ccccc1C(=O)OCC	3.8
CC(=O)N1C[C@H]2CON(C)[C@H]2C[C@H]1c1cccc(-c2cc(Cl)cc(Cl)c2)c1	-1.1
Cc1sc2ncnc(NCC(c3ccco3)N(C)C)c2c1C (stereo not drawn)	-0.6
CCOc1ccc(-n2c(SCC(=O)Nc3cc(C)on3)nc3c([nH]c4ccccc43)c2=O)cc1	-1.1
COc1ccc(CNc2ncnc3cc(OC)c(OC)cc23)cc1	10.0*	HuH7 TTR inh=-18.5;TTR up confirm=1.0
CCOC(=O)c1c(-c2ccc(-c3ccccc3)cc2)csc1NC(=O)CCN1CCOCC1	-2.2
SMILES	TTR transcr act	others
COc1cccc(C2CC(=O)Nc3n[nH]c(-c4ccccc4)c32)c1OC (stereo not drawn)	0.6
C/C(=N/NC(=O)Cc1c(C)[nH][nH]c1=O)c1ccc(O)cc1	-0.1
C[C@H]1C2CC(OC(=O)Nc3ccc(F)cc3)C(C2)[C@H]2CCCCN21 (stereo partly drawn)	1.3
COC(=O)c1ccc2cn[nH]c2c1	3.0
COC[C@H]1CCCN1c1cccc2c1S(=O)(=O)N(C1CC1)CCCO2	0.4
CC(C)c1ccc2[nH]c(O)c(N=NC(=S)NCCc3ccccc3)c2c1	11.8*	HuH7 TTR inh=-7.6;TTR up confirm=-0.2
Cc1ccc(NC(=O)c2ncn(CCCNCCCN3CCCC3=O)n2)cc1C	-0.5
Cc1ccccc1NCC(=O)N/N=C/c1c[nH]c2ccccc12	-2.4
CCCCC(=O)Nc1ccc(NC(=O)CCCC)nc1	-0.4
Cc1cccc(C(=O)N[C@@H]2CC[C@@]34CCCN3C(=O)CCC[C@H]4[C@H]2C)c1	-0.5
CC(C)NC(=O)N(C)C[C@H]1Oc2ccc(NC(=O)Cn3cnnn3)cc2C(=O)N([C@H](C)CO)C[C@@H]1C	-0.3
Cc1cccc(CSc2nc3c(cc2C#N)CCC3)c1	-2.2
CC(Oc1cccc2cccnc12)C(=O)N/N=C/c1ccc2c(c1)OCO2 (stereo not drawn)	12.6*	HuH7 TTR inh=-8.2;TTR up confirm=-0.7
C[C@@H]1CN([C@@H](C)COC(=O)C(C)(C)C)C(=O)c2cc(NC(=O)Nc3ccccc3)ccc2O[C@@H](C)CCCCO[C@H]1CN(C)S(=O)(=O)c1ccc(F)cc1	-0.4
COc1ccccc1NC(=O)NNC(=O)c1cc2ccccc2cc1O	-0.2
CCOC(=O)C1(Cc2ccc(OC)cc2)CCN(C(=O)Cn2cnnn2)CC1	1.0
COc1cccc(C2c3c(ncn(-c4ccccc4)c3=N)Oc3ccc4ccccc4c32)c1OC (stereo not drawn)	2.5
Fc1ccccc1Cn1ccc2ccc(-c3ccc4ccn(Cc5ccccc5F)c4c3)cc21	0.1
COc1ccc2c(c1)OCC(O)(c1ccccc1)C2=O (stereo not drawn)	37.7*	HuH7 TTR inh=-6.8;TTR up confirm=2.0
COc1ccc(N(C(C)C(=O)N/N=C/c2cccnc2)S(C)(=O)=O)cc1 (stereo not drawn)	-0.6
COc1cc(OC)cc(C(C)c2ccc(-c3ccccc3)cc2)c1 (stereo not drawn)	-0.4
Cc1sc2ncnc(Nc3ccc(N4CCOCC4)cc3)c2c1-c1ccccc1	-0.9
Cc1cc(Cl)ccc1OCC(=O)NCC(=O)N/N=C/c1ccco1	-1.9
N/C(=N\OC(=O)c1ccccc1)c1cccnc1	10.2*	HuH7 TTR inh=-11.0;TTR up confirm=1.9
CC(=O)Nc1ccc(NC(=O)Cn2ccc([N+](=O)[O-])n2)cc1	1.1
SMILES	TTR transcr act	others
COc1ccc(S(=O)(=O)N(C)C[C@H]2Oc3cc(Br)ccc3S(=O)(=O)N([C@H](C)CO)C[C@H]2C)cc1	28.1*	HuH7 TTR inh=0.7;TTR up confirm=-1.2
COc1cccc(C2C(C#N)=C(N)Oc3cc(C)n(Cc4ccccn4)c(=O)c32)c1OC (stereo not drawn)	3.9
CCOc1ccc(NC(=O)Nc2ccc(Br)cn2)cc1	2.4
CCN(CC)c1ccc(N=Cc2ccc([N+](=O)[O-])o2)cc1	17.0*	HuH7 TTR inh=-2.1;TTR up confirm=-0.1
CCN1C[C@@H]2[C@@H]3C(=O)N(Cc4ccccc4)C(=O)[C@@H]3[C@](C)(C(=O)OC)N2C1=NC1CCCCC1	24.8*	HuH7 TTR inh=-1.6;TTR up confirm=0.0
COc1cccc(C2CC(=O)Nc3cc(OC)c(OC)cc32)c1 (stereo not drawn)	0.2
COc1ccc(C(c2ccc(OC)cc2)N2CCN(C(=O)c3noc(C)c3[N+](=O)[O-])CC2)cc1	0.2
O=[N+]([O-])C(/C=C(\Cl)[N+](=O)[O-])=C(N1CCCCC1)N1CCCCC1	-1.1
COC(=O)CCCNC(=O)c1ccc2nc(Cc3ccc(OC)cc3)oc2c1	0.6
CCC(=O)Nc1ccc(NC(=O)CSc2nnc(-c3ccco3)n2C)cc1	2.2
O=C(O)CCc1ccc(-c2cccs2)n1NC(=O)c1ccco1	-3.3
COC(=O)[C@]12CCCCC=C1N(Cc1ccc(OC)cc1)C(=O)[C@@H]2CC(=O)NCC12CC3CC(CC(C3)C1)C2	-1.9
CC(C)(C)OC(=O)C[C@H]1C/C=C\C[C@@H](CC(=O)N[C@@H](CO)Cc2ccccc2)C(=O)NC[C@@H](c2ccccc2)OC1=O	-0.1
CCOC(=O)Cn1c(=O)oc2cc(S(=O)(=O)N(CCN(C)C)Cc3ccccc3)ccc21	0.0
CCc1ccc(C(=O)NNC(=O)CCc2nc3ccccc3c(=O)[nH]2)cc1	0.0

Screening results from PubChem BioAssay.
